“And” between values parts separate entries of the source, which are not always exact repeats. Identical values can stand only once. Inconclusive results are not listed. The source made the active and inactive calls. How the source made its calls, unless noted: active means hit-call score of the fitted dose curve at least 0.9, where 1 is the maximum; inconclusive means response in the unintended direction; inactive means score below 0.9.
Columns and labels:
[1] = target: Nuclear receptor subfamily 1 group I member 2 (Mus musculus) (UniProt O54915); assay: ATG_mPXR_XSP2: Attagene TRANS-FACTORIAL Multi-Species (XSP1) HepG2 Assay for mouse Pregnane X Receptor (PXR) (AID 2283831)
Summary of the method: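 Reporter transcripts measured after 24 h dosing by RT-PCR with 6-FAM labelling, HpaI digestion and capillary electrophoresis. Transiently transfected HepG2 with NR-Gal4 chimeras; increase over DMSO baseline scored.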

[2] = test system: zebrafish Peroxisome Proliferator-activated Receptor gamma (PPARg), gene 557037; assay: ATG_zfPPARg_XSP2: Attagene TRANS-FACTORIAL Multi-Species (XSP2) HepG2 Assay for zebrafish Peroxisome Proliferator-activated Receptor gamma (PPARg) (AID 2283833);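 further: reporter mRNA from a zebrafish PPARg GAL4 chimera measured by RT-PCR and capillary electrophoresis; actives increase reporter signal over DMSO so AC50 reflects activation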
Summary of the method: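 After 24 h chemical exposure, RNA from transiently transfected HepG2 (chimeric NR-Gal4 TRANS reporters) was reverse-transcribed, PCR-amplified, 6-FAM-labelled, HpaI-cut and sized by capillary electrophoresis. Induction was scored in the positive direction relative to DMSO.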

[3] = test system: turtle Thyroid Hormone Receptor, alpha (TRa), gene 101949057; assay: ATG_trTRa_XSP2: Attagene TRANS-FACTORIAL Multi-Species (XSP1) HepG2 Assay for turtle Thyroid Hormone Receptor, alpha (TRa) (AID 2283834);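 further: hits raise reporter mRNA over the DMSO baseline so AC50 marks activators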
Summary of the method: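 Turtle TRa-Gal4 chimera activity in transfected human HepG2 cells: reporter transcripts quantified by RT-PCR, 6-FAM labelling and capillary electrophoresis 24 h post-dosing; positive direction versus DMSO, medium containing 3 nM 6-alpha-fluorotestosterone and 1.5 nM norgestrel.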

[4] = ATG_M_61_XSP2: Attagene TRANS-FACTORIAL Multi-Species (XSP2) HepG2 Assay for M61 Transcription Factor (Internal Marker) (AID 2283835; active means hit-call score of the fitted dose curve at least 0.9, where 1 is the maximum; inactive means score below 0.9;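 further: reporter mRNA of an internal background marker read by RT-PCR and capillary electrophoresis; active means a rise in signal above the DMSO baseline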)
Summary of the method: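 First, HepG2 cells are transfected with reporter units under GAL4-UAS control. Next, chemicals are applied for 24 h. Then total RNA is reverse-transcribed, amplified, fluorescently labelled and sized by capillary electrophoresis, with gain of signal scored against DMSO.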

[5] = target: zebrafish Thyroid Hormone Receptor beta (TRb), thrb (gene 30607) (UniProt Q9PVE4); assay: ATG_zfTRb_XSP2: Attagene TRANS-FACTORIAL Multi-Species (XSP1) HepG2 Assay for zebrafish Thyroid Hormone Receptor beta (TRb) (AID 2283836);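 on AC50: potency for induction of reporter signal above DMSO so agonist direction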
Summary of the method: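 Human liver HepG2, transient MRTU transfection (NR-Gal4 chimeras, GAL4-UAS reporters); 24 h compound exposure; total RNA → oligo(dT) RT → PCR → 6-FAM label → HpaI cut → CE fluorescence. DMSO = negative control/baseline.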

[6] = target: human Thyroid hormone Receptor alpha (TRa), THRA (gene 7067) (UniProt P10827); assay: ATG_hTRa_XSP2: Attagene TRANS-FACTORIAL Multi-Species (XSP2) HepG2 Assay for human Thyroid hormone Receptor alpha (TRa) (AID 2283838)
Summary of the method: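 HepG2 cells were transiently transfected with GAL4-UAS reporter units for chimeric human TRa-Gal4 and dosed for 24 hours, with 3 nM 6-alpha-fluorotestosterone and 1.5 nM norgestrel present. Reporter mRNA was quantified by RT-PCR, FAM labelling and capillary electrophoresis, with gain of signal fitted versus DMSO.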

[7] = target: frog Thyroid hormone Receptor alpha (TRa), thra-a (gene 397942) (UniProt P15204); assay: ATG_frTRa_XSP2: Attagene TRANS-FACTORIAL Multi-Species (XSP2) HepG2 Assay for frog Thyroid hormone Receptor alpha (TRa) (AID 2283839)
Procedure: ATG_XSP2_multi-species_TRANS is a cell-based, multiplexed assay created by modifying the existing Attagene TRANS-FACTORIAL system to include a panel of nuclear receptors from some or all the following species: human (Homo sapiens), mouse (Mus musculus), frog (Xenopus laevis), zebrafish (Danio rerio), chicken (Gallus gallus), and turtle (Chrysemys picta). The ECOTOX-FACTORIAL format uses HepG2, a human liver cell line, with measurements taken at 24 hours after chemical dosing in a 24-well plate. Xsp2 included 3 nM 6-alpha-fluorotestosterone and 1.5 nM norgestrel to stimulate the androgen receptor.ATG_frTRa_XSP2 is one of 29 assay components measured or calculated from the ATG_XSP2_multi-species_TRANS assay. It is designed to make measurements of mRNA induction, a form of inducible reporter, as detected with fluorescence intensity signals by Reverse transcription polymerase chain reaction (RT-PCR) and Capillary electrophoresis technology.The assay endpoint ATG_frTRa_XSP2 was analyzed in the positive analysis fitting direction relative to DMSO as the negative control and baseline of activity. […] Furthermore, this assay endpoint can be referred to as a primary readout, because this assay has produced multiple assay endpoints where this one serves a reporter gene function. […]

[8] = target: human Thyroid hormone Receptor beta (TRb), THRB (gene 7068) (UniProt P10828); assay: ATG_hTRb_XSP2: Attagene TRANS-FACTORIAL Multi-Species (XSP2) HepG2 Assay for human Thyroid hormone Receptor beta (TRb) (AID 2283840);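 further: actives raise reporter mRNA so potency reflects agonist-like gain of signal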
Summary of the method: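 Activity of exogenous human TRb–Gal4 fusion measured by reporter mRNA from RT-PCR and capillary electrophoresis, 24 h after dosing transfected HepG2. 6-alpha-fluorotestosterone (3 nM) and norgestrel (1.5 nM) present. Gain-of-signal fit relative to DMSO.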

[9] = target: zebrafish Thyroid Hormone Receptor alpha (TRa), thraa (gene 30670) (UniProt Q98867); assay: ATG_zfTRa_XSP2: Attagene TRANS-FACTORIAL Multi-Species (XSP1) HepG2 Assay for zebrafish Thyroid Hormone Receptor alpha (TRa) (AID 2283832);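 further: actives raise zebrafish TRa-Gal4 reporter transcript above DMSO baseline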
Summary of the method: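 Transient transfection of human HepG2 with GAL4-UAS reporter units, then 24 h chemical treatment. RNA isolated, reverse-transcribed, PCR-amplified, FAM-labelled, HpaI-digested and run on capillary electrophoresis. Gain-of-signal relative to DMSO.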

[10] = ATG_XTT_Cytotoxicity_XSP2: Cytotoxicity Assessment in the Attagene TRANS-FACTORIAL Multi-Species (XSP2) HepG2 Assay (AID 2283837)
Summary of the method: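 HepG2 cells, transiently transfected with multiple reporter constructs, exposed to chemical for 24 h. Cell number assessed with XTT fluorescence read-out; loss of signal fitted relative to DMSO.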

Measured: AC50

frog Thyroid hormone Receptor alpha (TRa), thra-a (gene 397942), sequence (P15204 whole entry, looked up): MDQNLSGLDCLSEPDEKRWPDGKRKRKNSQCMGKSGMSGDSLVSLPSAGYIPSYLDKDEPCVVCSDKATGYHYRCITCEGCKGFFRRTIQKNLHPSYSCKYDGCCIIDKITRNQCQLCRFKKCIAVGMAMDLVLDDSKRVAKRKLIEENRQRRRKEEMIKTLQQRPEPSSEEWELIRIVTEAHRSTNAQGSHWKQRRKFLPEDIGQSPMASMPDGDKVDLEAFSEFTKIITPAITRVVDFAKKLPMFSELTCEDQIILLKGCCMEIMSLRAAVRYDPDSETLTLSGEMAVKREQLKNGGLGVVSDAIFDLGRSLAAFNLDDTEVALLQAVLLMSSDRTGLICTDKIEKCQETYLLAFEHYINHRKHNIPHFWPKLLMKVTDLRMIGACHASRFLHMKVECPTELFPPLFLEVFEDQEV
zebrafish Thyroid Hormone Receptor alpha (TRa), thraa (gene 30670), sequence (Q98867 whole entry, looked up, the tested form may be a part): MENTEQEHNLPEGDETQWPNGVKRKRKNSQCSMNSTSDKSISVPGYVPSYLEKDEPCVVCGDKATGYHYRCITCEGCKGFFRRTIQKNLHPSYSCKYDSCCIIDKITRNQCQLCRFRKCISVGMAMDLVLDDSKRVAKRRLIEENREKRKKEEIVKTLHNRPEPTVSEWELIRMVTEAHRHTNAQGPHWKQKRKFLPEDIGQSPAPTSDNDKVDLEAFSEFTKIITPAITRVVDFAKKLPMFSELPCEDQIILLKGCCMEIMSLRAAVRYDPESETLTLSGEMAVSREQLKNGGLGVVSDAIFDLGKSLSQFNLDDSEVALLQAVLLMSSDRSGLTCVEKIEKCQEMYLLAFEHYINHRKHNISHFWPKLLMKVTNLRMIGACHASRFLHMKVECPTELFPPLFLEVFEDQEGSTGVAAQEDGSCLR
zebrafish Thyroid Hormone Receptor beta (TRb), thrb (gene 30607), sequence (Q9PVE4 whole entry, looked up, the tested form may be a part): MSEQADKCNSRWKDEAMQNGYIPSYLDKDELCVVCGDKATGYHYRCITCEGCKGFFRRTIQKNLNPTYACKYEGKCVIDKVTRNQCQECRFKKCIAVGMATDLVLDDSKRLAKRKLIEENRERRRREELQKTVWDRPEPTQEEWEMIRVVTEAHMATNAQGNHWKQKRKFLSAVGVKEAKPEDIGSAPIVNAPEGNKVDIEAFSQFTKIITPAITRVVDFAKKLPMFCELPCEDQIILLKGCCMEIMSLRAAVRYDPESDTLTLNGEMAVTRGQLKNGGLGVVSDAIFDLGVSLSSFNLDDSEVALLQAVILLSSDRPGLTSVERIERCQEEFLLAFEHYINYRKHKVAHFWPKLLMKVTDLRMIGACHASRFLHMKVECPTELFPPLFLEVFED
Nuclear receptor subfamily 1 group I member 2 (Mus musculus), sequence (O54915 whole entry, looked up, the tested form may be a part): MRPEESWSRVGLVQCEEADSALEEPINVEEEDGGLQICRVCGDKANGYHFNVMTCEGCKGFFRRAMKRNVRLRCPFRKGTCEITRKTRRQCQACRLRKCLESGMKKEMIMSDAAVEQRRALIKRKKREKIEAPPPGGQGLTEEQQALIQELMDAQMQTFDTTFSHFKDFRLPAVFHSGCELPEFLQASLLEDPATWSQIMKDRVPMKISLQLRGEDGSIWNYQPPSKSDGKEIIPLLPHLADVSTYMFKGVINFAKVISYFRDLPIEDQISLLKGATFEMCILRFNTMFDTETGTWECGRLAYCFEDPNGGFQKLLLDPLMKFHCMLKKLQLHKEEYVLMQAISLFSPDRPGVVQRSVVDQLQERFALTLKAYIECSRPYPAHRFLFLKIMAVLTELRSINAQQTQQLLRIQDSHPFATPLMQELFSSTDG
human Thyroid hormone Receptor beta (TRb), THRB (gene 7068), sequence (P10828 whole entry, looked up, the tested form may be a part): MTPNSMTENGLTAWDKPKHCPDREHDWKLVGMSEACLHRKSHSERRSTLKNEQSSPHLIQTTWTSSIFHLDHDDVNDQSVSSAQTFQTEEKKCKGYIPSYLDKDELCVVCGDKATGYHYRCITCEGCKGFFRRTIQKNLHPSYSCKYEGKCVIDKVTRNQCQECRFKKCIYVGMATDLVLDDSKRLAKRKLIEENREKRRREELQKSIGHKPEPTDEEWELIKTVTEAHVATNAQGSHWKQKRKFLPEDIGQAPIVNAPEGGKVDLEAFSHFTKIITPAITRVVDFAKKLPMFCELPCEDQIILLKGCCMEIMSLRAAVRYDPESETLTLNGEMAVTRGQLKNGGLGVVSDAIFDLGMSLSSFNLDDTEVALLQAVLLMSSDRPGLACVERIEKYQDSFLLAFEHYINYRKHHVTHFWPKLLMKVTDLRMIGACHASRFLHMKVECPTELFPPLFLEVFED
human Thyroid hormone Receptor alpha (TRa), THRA (gene 7067), sequence (P10827 whole entry, looked up, the tested form may be a part): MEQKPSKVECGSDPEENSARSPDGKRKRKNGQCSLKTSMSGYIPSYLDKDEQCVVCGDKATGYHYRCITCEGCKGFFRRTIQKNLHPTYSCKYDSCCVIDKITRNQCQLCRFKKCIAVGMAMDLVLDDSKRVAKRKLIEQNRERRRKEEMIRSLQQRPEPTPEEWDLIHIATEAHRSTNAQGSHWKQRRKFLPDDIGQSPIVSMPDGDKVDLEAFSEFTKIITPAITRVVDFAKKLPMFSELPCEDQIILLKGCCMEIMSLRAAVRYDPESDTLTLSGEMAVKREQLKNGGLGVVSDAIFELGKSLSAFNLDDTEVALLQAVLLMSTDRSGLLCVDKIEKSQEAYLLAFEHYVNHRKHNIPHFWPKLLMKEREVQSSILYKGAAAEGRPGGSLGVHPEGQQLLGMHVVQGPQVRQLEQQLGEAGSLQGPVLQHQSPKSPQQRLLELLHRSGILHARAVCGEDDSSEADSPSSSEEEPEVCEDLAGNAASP

Cc1c(C)c2c(c(C)c1O)CCC(C)(COc1ccc(CC3SC(=O)NC3=O)cc1)O2 (centres undefined)
active: [5] 2660 nM
inactive: [1] | [2] | [3] | [4] | [6] | [7] | [8]

CC(=O)[C@@]1(O)CC[C@H]2[C@@H]3CCC4=CC(=O)CC[C@]4(C)[C@H]3CC[C@@]21C
inactive: [9] | [3] | [5] | [7]

CC(=O)O[C@]1(C(C)=O)CC[C@H]2[C@@H]3C=C(Cl)C4=CC(=O)[C@@H]5C[C@@H]5[C@]4(C)[C@H]3CC[C@@]21C
inactive: [9] | [2] | [4] | [5]
active: [1] 686 nM

CCN(CC)CCOc1ccc(C(=C(Cl)c2ccccc2)c2ccccc2)cc1
active: [1] 2.9 µM and 6.64 µM | [10] 34000 nM
inactive: [9] | [2] | [4] | [5] | [8]

From PubChem BioAssay (EPA / NIEHS)
